# Results: PubChem BioAssay AID1918 (Vanderbilt High Throughput Screening Facility, 2009)
# Among all 130,000 compounds or so, about 2,500 (1.9%) were called active. What follows is part of a selection rich in actives, with near analogues and random picks from the rest. A number with no mark means an inactive call.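 Rule for the calls: active = signal ratio slope over the read window, or its plate-corrected B-score, at least 3 SD from the plate mean, either direction; inactive = the rest.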
# Target: ATP-sensitive inward rectifier potassium channel 1 (Homo sapiens) (UniProt P48048)
# Assay: ROMK potassium channel modulators, primary screen, cell-based, thallium flux, MLSMR library (AID 1918);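 note: B-score of the F/F0 ratio slope over 7 to 12 s after thallium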
# Details: Tet-inducible ROMK, thallium flux fluorescence; at 10 µM; actives lie on both sides
# Sequence of ATP-sensitive inward rectifier potassium channel 1 (Homo sapiens) (P48048 whole entry, looked up): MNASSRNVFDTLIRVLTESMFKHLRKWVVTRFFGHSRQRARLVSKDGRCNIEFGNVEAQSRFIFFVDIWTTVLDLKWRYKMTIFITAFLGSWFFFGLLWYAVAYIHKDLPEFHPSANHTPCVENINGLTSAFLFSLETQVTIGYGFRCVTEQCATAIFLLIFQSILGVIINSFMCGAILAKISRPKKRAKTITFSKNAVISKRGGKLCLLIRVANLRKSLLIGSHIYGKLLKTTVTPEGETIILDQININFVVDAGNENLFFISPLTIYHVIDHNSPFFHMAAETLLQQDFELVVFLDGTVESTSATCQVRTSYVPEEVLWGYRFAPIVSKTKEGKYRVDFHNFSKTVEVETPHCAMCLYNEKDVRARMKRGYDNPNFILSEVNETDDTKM
row,SMILES,B-score
1,Cc1ccc(NC(=O)CN2CCC(C(N)=O)CC2)cc1[N+](=O)[O-],-0.771
2,O=C(Nc1ncccn1)c1cccs1,0.282
3,Cc1ccc2c(c1)C(O)(CC(=O)c1cccc(-n3cccc3)c1)C(=O)N2 (centres undefined),0.00843
4,Cc1nc2ccccc2cc1C(=O)N/N=C/c1ccc([N+](=O)[O-])cc1,-0.145
5,O=C(NNC(=S)NCc1ccco1)C(c1ccccc1)c1ccccc1,-0.0839
6,O=C(NC(Nc1nc2ccc([N+](=O)[O-])cc2s1)(C(F)(F)F)C(F)(F)F)c1ccccc1,-4.53 (active)
7,Cc1cc(NS(=O)(=O)c2ccc(NC(=O)c3cccc(OC(F)F)c3)cc2)nc(C)n1,0.878
8,Nn1c(SCC(=O)Nc2nccs2)nncc1=O,1.33
9,COc1cccc(CN2CCNC(=O)C2CC(=O)N(C)CCc2ccccn2)c1 (centres undefined),0.0523
10,O=C(CCC(=O)OCc1ccc(Cl)cc1)Nc1ccccc1,1.21
11,COc1ccc(CC(=O)Nc2cc(S(=O)(=O)N3CCCCC3)ccc2N2CCN(C)CC2)cc1,0.269
12,Cc1ccc(S(=O)(=O)N(C)C2(C)CCS(=O)(=O)C2)cc1 (centres undefined),1.47
13,O=C(Nc1ccccc1F)c1ccccc1-c1ccc(C(F)(F)F)cc1,0.0696
14,CCOC(=O)Cc1csc(NC(=O)Nc2ccccc2)n1,0.0709
15,CCNC(=O)CC1C(=O)N(c2ccc(OC)cc2)C(=S)N1CCc1ccncc1 (centres undefined),0.277
16,CCCCCCCNc1nc(Cl)nc(NCCO)n1,-0.271
17,CN1CCNC(=O)C1CC(=O)N1CC=C(c2ccc(F)cc2)CC1 (centres undefined),-0.128
18,CC(C(=O)NC1CCCC1)N(c1ccc(Oc2ccccc2)cc1)S(C)(=O)=O (centres undefined),-3.71 (active)
19,Cc1cc(C)nc(Nc2cc([N+](=O)[O-])ccc2C)n1,-0.867
20,O=C(CCS(=O)(=O)Cc1ccccc1)Nc1ccc2c(c1)OCCO2,0.0737
21,COc1ccc(-c2[nH]ncc2CN(C)Cc2cccnc2)c(F)c1,0.572
22,CCOc1ccc(-n2cnnn2)cc1S(=O)(=O)N1CCC(C)CC1C (centres undefined),-3.15 (active)
23,O=C(NC(=O)N1CCOCC1)c1ccccc1,0.751
24,O=C1/C(=C\c2ccccc2Cl)SC(=S)N1CCC(=O)N1CCCc2ccccc21,-0.502

row,SMILES,B-score
1,O=C(NCCCN1CCOCC1)c1ccccc1NS(=O)(=O)c1ccc(F)cc1,0.243
2,Cc1[nH]n(-c2ccc(Cl)cc2)c(=O)c1/C=N/n1c(C)nc2ccccc2c1=O,-0.843
3,CCOC(=O)Cc1csc(NC(=O)CSc2nnc(-c3cccnc3)n2Cc2ccco2)n1,0.0388
4,CNc1nccc(-c2ccc(Cl)cc2)c1C#N,-3.41 (active)
5,NC(=O)C1CCN(C(=O)COc2cccc3cccnc23)CC1,0.124
6,Cc1cc(NC(=O)OC(C)C)ccc1-c1ccc(NC(=O)OC(C)C)cc1C,0.938
7,Cc1ccc(-n2c(O)c(C=Nc3ccc(S(=O)(=O)Nc4ncccn4)cc3)c3ccccc3c2=O)cc1C,0.113
8,COc1ccccc1Cn1c(C)nnc1-c1cnn(C)c1N,0.26
9,COc1ccc(C2=CC(c3cccc(OC)c3)n3nnnc3N2)cc1 (centres undefined),-4.22 (active)
10,Cc1cccn2c(=O)c3cc(C(=O)N4COCC4(C)C)n(C)c3nc12,-4.56 (active)
11,Cc1ccc(CNC(=O)CC2Sc3ccccc3NC2=O)cc1 (centres undefined),1.17 (active)
12,Cc1[nH]n(-c2cccc(Cl)c2)c(=O)c1/C=N/n1c(C)nc2ccccc2c1=O,0.302
13,O=c1cnnc(Nc2ccccc2F)[nH]1,0.476
14,Nc1ccccc1SC(C[N+](=O)[O-])c1ccccc1 (centres undefined),-8.64 (active)
15,O=C(NC1CCCC1)C(c1ccccn1)N(C(=O)c1csnn1)C1CCCC1 (centres undefined),0.761
16,COCCn1c(Cc2cccn2C)nnc1SCC(=O)Nc1nccs1,-0.191
17,O=c1c2cc3c(=O)n(CC4CCCO4)c(=O)c3cc2c(=O)n1CC1CCCO1 (centres undefined),1.28
18,COC(=O)c1c(C)oc(C)c1S(=O)(=O)NCc1ccc(Cl)cc1,-0.884
19,CCN(CC)C(=O)CN(c1cccc([N+](=O)[O-])c1)S(=O)(=O)c1ccccc1,0.165
20,Cc1cccn2c(=O)c3cc(C#N)c(=O)n(CCCN4CCOCC4)c3nc12,0.896
21,N#Cc1c(-c2ccc(F)cc2)nc(-c2ccccc2)[nH]c1=O,-1.43
22,Cc1nn(C)c(Oc2ccccc2)c1[N+](=O)[O-],0.573
23,Cc1ccc(C(=O)N2CCN(S(=O)(=O)N3CCOCC3)CC2)cc1,-0.0164
24,O=C(NNC(=S)NCCCN1CCOCC1)c1ccncc1,-0.0357

row,SMILES,B-score
1,Cc1ccc(CNC(=O)C2CC(=O)N(C3CCCCCCC3)C2)cc1 (centres undefined),-2.38 (active)
2,COC(=O)COc1cccc2c(=O)n(CC(=O)NCCc3ccc(OC)c(OC)c3)ccc12,-0.562
3,Cc1cc(C)c2[nH]c(=O)c(C(c3nnnn3Cc3ccc4c(c3)OCO4)N3CCCC3)cc2c1 (centres undefined),-1.8
4,Cc1nc(NCCN)c(C#N)c2c1COC(C)(C)C2,0.0226
5,COc1ccc(Br)cc1/C=N/NC(=O)c1cccc(S(=O)(=O)N2CCOCC2)c1,-0.0649
6,O=c1c(-c2ccc3c(c2)OCCO3)c(C(F)(F)F)oc2cc(O)cc(O)c12,-5.2 (active)
7,O=C(CN1CCC(O)(c2ccccc2)CC1)Nc1ccc2c(c1)OCCO2,0.414
8,CN(Cc1ccccc1)Cc1ccccc1F,0.0291
9,CC(C)N1CCC(=NNc2ccc([N+](=O)[O-])cc2S(=O)(=O)N2CCOCC2)CC1,-0.739
10,COC(=O)C1=C(C)NC2=C(C(=O)c3ccccc32)C1c1ccc(-c2ccc(C(=O)O)cc2)o1 (centres undefined),3.35 (active)
11,Oc1ccccc1/C=N/n1c(-c2cccs2)n[nH]c1=S,0.503
12,CCn1cc(CN2CCCC(CNS(=O)(=O)Cc3ccccc3)C2)cn1 (centres undefined),-1.12
13,CN(CC(=O)Nc1ccc(N2CCOCC2)cc1)CC(=O)Nc1ccccc1[N+](=O)[O-],-0.00205
14,Cc1nnnn1/C(=C\c1ccccc1)C(=O)OCC(=O)N1CC2(C)CC1CC(C)(C)C2 (centres undefined),-5.08 (active)
15,COc1cccc(NCCC(=O)c2cccc([N+](=O)[O-])c2)c1,1.54
16,O=C(O)CCC(=O)Nc1nc2ccc([N+](=O)[O-])cc2s1,0.0361
17,CCOc1cc(NC(=S)NCCCN(C)C)c(OCC)cc1NC(=O)C1CC1,0.491
18,CCOc1ccc2cc(C#N)c(SCC(=O)OC)nc2c1,-0.501
19,COc1cccc(-n2c(=S)[nH]c3c(oc4ccccc43)c2=O)c1,-0.508
20,O=C(NCc1ccc(Cl)cc1)NCc1ccc(Cl)cc1,-0.951
21,O=C(CN1C(=O)NC(Cc2ccccc2)(Cc2ccccc2)C1=O)NCC1CCCCC1,-4.09 (active)
22,C=CCNC(=O)COC(=O)CNC(=O)c1cc(Cl)cc([N+](=O)[O-])c1,0.319
23,CC(=O)Nc1nc2ccccc2n1Cc1ccc(C)cc1,-0.122
24,CC(Sc1nnnn1C1CCCCC1)C(=O)O (centres undefined),0.253

row,SMILES,B-score
1,Cc1ccc(N(C(=O)C(F)(F)F)C(C(=O)NC2CCCCC2)c2ccncc2)cc1C (centres undefined),-0.0116
2,COC(=O)c1ccccc1NC(=O)C1CCN(S(=O)(=O)c2cc(OC)ccc2OC)CC1,2.29 (active)
3,CCOC(=O)c1sc(NC(=O)COc2ncnc3ccccc23)c(C(=O)OCC)c1C,0.196
4,O=C(NC(=S)Nc1ccc(S(=O)(=O)N2CCOCC2)cc1)c1ccccc1[N+](=O)[O-],-0.648
5,CN(NC(=O)c1ccccc1F)c1nc(C(F)(F)F)nc2ccccc12,2.83 (active)
6,Cc1ccc(/C=C(\C#N)C(=O)Nc2cccc3ncccc23)o1,-0.963
7,Cc1cccc(NC(=S)Nc2ccc(Cl)c(Cl)c2)c1,0.116
8,CCN(CC)S(=O)(=O)c1ccc(NC(=O)c2cccnc2Cl)c(NC(=O)c2cccnc2Cl)c1,0.845
9,CC(C)(C)NC(=O)NC(=O)COC(=O)Cc1c(F)cccc1Cl,-0.0671
10,CCN(CC)S(=O)(=O)c1ccc(Cl)c(NC(=O)c2ccncc2)c1,-0.305
11,CCCCOCCCNC(=O)c1ccccc1OCC,-0.181
12,NC(=O)c1ccccc1N(Cc1ccccc1)S(=O)(=O)c1ccccc1,3.2 (active)
13,Cc1ccc(N2C(=O)C3CC3C2=O)cc1 (centres undefined),1.41 (active)
14,O=C(C1CCCN1S(=O)(=O)c1ccc(Br)cc1)N1CCOCC1 (centres undefined),-0.207
15,CCOC(=O)C1=C(CSc2nccn2C)NC(=O)NC1c1ccc(OC)cc1 (centres undefined),0.553
16,Cc1ccccc1-n1nc(SCC(=O)O)sc1=S,-0.00827
17,O=C(CN1C(=O)NC2(CCCC2)C1=O)NCC1CCCO1 (centres undefined),0.00667
18,COc1cccc(-c2ccc(SCC(=O)N3CCN(c4ccccc4)CC3)nn2)c1,0.576
19,Cc1cccc2cc(CN(Cc3nnnn3Cc3ccccc3)C3CCCC3)c(=O)[nH]c12,-4.07 (active)
20,CCOc1cccc(C(=O)Nc2nnc(-c3cccs3)s2)c1,1.45
21,CCCC(c1nnnn1C(C)(C)C)N1CCN(Cc2ccccc2)CC1 (centres undefined),-13.3 (active)
22,O=C(Nc1ccccc1Cl)/C(Cl)=C(\Cl)S(=O)c1ccccc1 (centres undefined),-4.2 (active)
